# Screens as filed in PubChem.
# Sampled rows, rich in hits. Any-hit rate of the full collection: about 2.3%.
# M1 antag – antagonists of human M1 muscarinic receptor; P11229; CHO-K1 hM1, Fluo-8 calcium fluorescence, ACh EC80 antagonist; inhibition, % at 3 µM; 1.3% of 360,000 active;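 active means percent inhibition above its own plate's cutoff, namely the mean of that plate's compound wells plus 3 SD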;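 further: peak over basal fluorescence ratio during 140 s after agonist addition; 0% = ACh EC80 plus DMSO and 100% = DMSO alone without agonist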
# Target sequence (P11229 whole entry, looked up): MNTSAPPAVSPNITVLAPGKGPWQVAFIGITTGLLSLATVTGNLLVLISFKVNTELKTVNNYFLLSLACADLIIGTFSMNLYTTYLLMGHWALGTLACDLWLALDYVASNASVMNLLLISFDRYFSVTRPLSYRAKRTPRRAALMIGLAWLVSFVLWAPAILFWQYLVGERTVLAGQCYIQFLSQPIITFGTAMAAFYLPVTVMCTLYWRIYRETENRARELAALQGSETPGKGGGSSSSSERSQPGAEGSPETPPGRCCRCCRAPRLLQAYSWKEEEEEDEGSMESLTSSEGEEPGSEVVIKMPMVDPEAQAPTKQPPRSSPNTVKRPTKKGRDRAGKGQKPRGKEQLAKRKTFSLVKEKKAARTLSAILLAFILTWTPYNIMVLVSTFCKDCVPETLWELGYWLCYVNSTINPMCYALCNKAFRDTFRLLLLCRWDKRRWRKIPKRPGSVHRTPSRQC
# M1 PAM parental – M1 PAM counterscreen hit in parental CHO-K1 cells; ATP EC20, Fluo-8 calcium fluorescence; 0% at ATP EC20, 100% at ATP max; activation, % at 3 µM; 0.02% of 360,000 active; AID 602247;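 active means activation above the run cutoff, the mean activation of all test compounds plus 3 SD, cut at about 40% in these data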;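 further: peak over basal fluorescence ratio in a 140 s read after ATP addition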
# M1 ag parental – nonselective activator or artifact in parental CHO-K1 cells. 0.48% of 360,000 active. Fluo-8 calcium fluorescence; scaled to maximal ATP response, vehicle zero. activation, % at 3 µM; in the data active means activation above about 15%;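 further: untransfected CHO-K1 host cells lacking M1 receptor as counterscreen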
# M1 PAM – potentiates human M1 receptor response to acetylcholine | activation, % at 3 µM | CHO-K1 hM1, Fluo-8 calcium fluorescence, ACh EC20; 0% = ACh EC20, 100% = maximal ACh | 0.088% of 360,000 active | P11229 | AID 588819; in the data active means activation above about 19%, passing the limit was not always enough
# M1 ag – activates human CHRM1 receptor | CHO-K1 hM1, Fluo-8 calcium fluorescence, agonist mode; 0% DMSO, 100% acetylcholine EC100 | activation, % at 3 µM | AID 588814 | 0.33% of 360,000 active;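 active means activation above the run's mean compound activation plus 3 SD, cut at about 16% in these data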;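 further: peak over basal fluorescence ratio within a 140 s kinetic read after compound addition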
# CHO-K1 Ca antag – counter-screen for M1 antagonists: effect in parental CHO-K1 cells | ATP-induced calcium, Fluo-8 fluorescence | 0.6% of 360,000 active | inhibition, % at 3 µM;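 active means inhibition above a per-plate cutoff, the plate's mean sample inhibition plus 3 SD, cut at about 24% in these data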;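 further: 0% = DMSO plus EC80 ATP and 100% = DMSO alone without ATP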
# Starred values were filed as active, the others as inactive.
SMILES,M1 antag,M1 PAM parental,M1 ag parental,M1 PAM,M1 ag,CHO-K1 Ca antag
O=C(Nc1ccccc1N1CCOCC1)c1cc(-c2ccco2)nc2ccccc12,38*,0,5,-12,2,16
CC(CN(C)C)CN1c2ccccc2Sc2ccccc21 (stereo not drawn),101*,0,1,-28,-6,10
CNC(=O)CSc1nc2cccnc2n1-c1ccc(F)cc1,-13,-10,0,8,-3,5
Cc1cccc(NC(=O)CN2C(=O)S/C(=C\c3cc(C)n(C)c3C)C2=O)c1,12,21,4,-7,-1,-8
CCOC(=O)C1CCN(S(=O)(=O)c2ccc(Cl)cc2)CC1,-6,-8,0,9,-5,-4
NC(=S)NNC(=O)C12CC3CC(CC(C3)C1)C2,23*,-6,19*,-6,29*,8
O=C(C1CCN(c2ncnc3c2nc2n3CCCCC2)CC1)N1CCN(c2ccc(F)cc2)CC1,-1,12,4,-7,30*,-8
Cn1c2[n+](c3ccc(Cl)cc3c1=O)Cc1ccccc1-2,13,5,16*,-6,-3,4
CCOC(=O)c1cc(S(=O)(=O)N2CCC(C)CC2)cn1C,-5,-8,1,2,-3,-10
N#CC1(NC(=O)COc2cc(F)ccc2[N+](=O)[O-])CCCCC1,22,-12,2,-11,-6,-4
COc1ccc(NC(=O)C2(c3ccccc3)CCCC2)cc1,-8,16,0,2,-12,-10
Cc1ccccc1Nc1nc(N)nc(CSc2nc3ccccc3c(=O)n2CCCO)n1,-15,19,4,-2,1,-26
CCC(C)N(CCNC(=O)CC1Oc2ccc(C)cc2NC1=O)C1CCCCC1 (stereo not drawn),101*,-3,0,-35,-14,-2
Cc1cccnc1C(NC(=O)C1CCN(Cc2ccc3ccccc3n2)CC1)c1ccc(Cl)cc1 (stereo not drawn),31*,-7,1,-24,-8,1
Cc1ccc(CNC(=O)c2cc3c(=O)n(C)c4ccccc4c3n2C)o1,-3,-14,2,0,-9,24*
Cc1ccc(-c2[nH]ncc2C(=O)c2ccc(Br)cc2)c(O)c1,-11,4,3,11,-1,-1
Cc1ccc(NC(=O)Nc2ccc(F)c(Cl)c2)cc1,36*,-11,14,-15,5,21
COc1ccc(C(=O)C2CCCN(Cc3cnc(N4CCOCC4)s3)C2)cc1F (stereo not drawn),-16,15,29*,0,0,-5
CCN1CCN(S(=O)(=O)c2ccc(Cl)c(C(=O)N(C)Cc3ccccc3)c2)CC1,-5,17,0,15,1,24*
O=C(COCC(=O)N1CCOCC1)N1CCOCC1,-1,-10,-1,2,-3,15
O=C(Nc1ccccc1N1CCN(C(=O)c2ccccc2)CC1)c1cc(Br)ccc1Cl,14,-8,0,0,-1,26*
Cc1ccc(-c2cc(C(=O)NCc3cccs3)no2)cc1,2,7,0,1,-6,-3
Cc1ccc(Cc2c(-c3cccc(Cl)c3)nc3c(C)cc(Br)cn23)cc1,-41,37,1,5,-4,-29
O=C(CCc1nc2ccccc2c(=O)[nH]1)Nc1nc(-c2cccs2)cs1,4,9,18*,0,2,9
N#C/C(C(=O)NCc1ccccc1)=C1/N=C(NC(=O)c2ccco2)c2ccccc21,-7,18,17*,6,-3,-4
C=CCOc1ccc(/C=C/C(=O)OCC(=O)N(C)CC(=O)Nc2ccccc2Cl)cc1,13,-14,2,-5,-2,24*
COCc1nc2ccccc2n1CCc1ccccc1,-7,-10,0,11,1,26*
